Experimental data as given in PubChem BioAssay (Tox21).
Records with an inconclusive call do not appear. Active and inactive are the calls of the source. The call rests on the fitted dose curve.

Legend:
[1] = target: Acetylcholinesterase (Homo sapiens) (UniProt P22303); assay: Acetylcholinesterase (AChE) small molecule antagonists: colormetric cell-based qHTS assay (AID 1347395); further: nearly all actives have a fitted effect of over 30% in size
Outline: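 Neuroblastoma line SH-SY5Y supplied the enzyme; cells were preincubated with compound for 30 min at 37 C and 5% CO2. Acetylthiocholine with DTNB was then added for 90 min at 37 C, and thiocholine was measured by colour.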

[2] = target: Acetylcholinesterase (Homo sapiens) (UniProt P22303); assay: Acetylcholinesterase (AChE) small molecule antagonists: enzyme-based qHTS assay (AID 1347397); conditions: Potency: AChE enzyme activity inhibition; outcome: AChE enzyme activity inhibition; further: nearly all actives have a fitted effect of over 55% in size
Outline: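 Absorbance-based detection of thiocholine with DTNB served as the read-out. Recombinant human AChE was exposed to compound for 30 min at RT before a 10 min RT incubation with acetylthiocholine.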

[3] = target: Acetylcholinesterase (Homo sapiens) (UniProt P22303); assay: Acetylcholinesterase (AChE) small molecule antagonists: fluorescence cell-based qHTS assay (AID 1347398); conditions: Potency: AChE activity; outcome: AChE activity; further: nearly all actives have a fitted effect of over 50% in size
Outline: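 Fluorimetric cell-based assay: intact SH-SY5Y cells, 30 min compound preincubation at 37 C, acetylthiocholine substrate with thiol probe Thiolite Green, 40 min RT development, fluorescence 490/520 nm.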

[4] = target: Acetylcholinesterase (Homo sapiens) (UniProt P22303); assay: Acetylcholinesterase (AChE) small molecule antagonists: enzyme-based qHTS assay with human liver microsomes (AID 1347399); conditions: Potency: qHTS inhibition; outcome: qHTS inhibition; further: nearly all actives have a fitted effect of over 60% in size
Outline: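 Recombinant human AChE (50 mU/mL in the enzyme mix) and human liver microsomes (0.25 mg/mL final) were preincubated with compound and NADPH (0.25 mg/mL final) for 30 min at 37 C. Acetylthiocholine/DTNB was then added; thiocholine was read colorimetrically after 10 min at room temperature.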
On the % scale 0 is the no-effect control and ±100 the full control effect.

Chain of Acetylcholinesterase (Homo sapiens) (P22303 whole entry, looked up): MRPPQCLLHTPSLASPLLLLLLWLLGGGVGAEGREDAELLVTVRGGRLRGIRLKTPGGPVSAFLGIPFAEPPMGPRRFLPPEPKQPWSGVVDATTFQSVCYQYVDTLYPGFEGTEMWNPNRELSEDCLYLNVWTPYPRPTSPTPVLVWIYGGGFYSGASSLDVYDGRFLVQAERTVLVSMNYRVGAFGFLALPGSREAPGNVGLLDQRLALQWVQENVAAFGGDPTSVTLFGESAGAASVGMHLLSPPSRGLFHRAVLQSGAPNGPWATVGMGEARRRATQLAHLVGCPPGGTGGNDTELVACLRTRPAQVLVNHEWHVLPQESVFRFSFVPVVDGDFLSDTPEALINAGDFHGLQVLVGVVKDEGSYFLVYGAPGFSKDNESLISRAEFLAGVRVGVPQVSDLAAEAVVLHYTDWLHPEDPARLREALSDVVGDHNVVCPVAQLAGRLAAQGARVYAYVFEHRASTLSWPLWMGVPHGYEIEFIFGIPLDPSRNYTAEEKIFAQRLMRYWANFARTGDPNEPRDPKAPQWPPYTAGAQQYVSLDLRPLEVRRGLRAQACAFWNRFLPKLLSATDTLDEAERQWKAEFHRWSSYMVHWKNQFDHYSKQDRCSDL

CCCCCCCOC(=O)c1ccccc1C(=O)OCCCCCCC
inactive: Potency [1] | Potency [2] | Potency [3] | Potency [4]

NCc1ccccc1
inactive: Potency [1] | Potency [2] | Potency [3] | Potency [4]

CC(COc1ccccc1)NC(C)C(O)c1ccc(O)cc1 (centres undefined)
inactive: Potency [1] | Potency [2] | Potency [3] | Potency [4]

CCN(CC)c1ccc(C=O)cc1
inactive: Potency [1] | Potency [2] | Potency [3] | Potency [4]

C=C(C)C1CCC(C)(O)CC1 (centres undefined)
inactive: Potency [1] | Potency [2] | Potency [3] | Potency [4]

NC(=O)Nc1ccccc1
inactive: Potency [1] | Potency [2] | Potency [3] | Potency [4]

CCCCCCCC/C=C\CCCCCCCC(=O)OCCCC
inactive: activity, negative = inhibition [1] 0.807% [at 23.6 µM] | activity change, negative = inhibition [2] 0.806% [at 23.6 µM] | activity change, negative = inhibition [3] -0.0934% [at 23.8 µM] | activity change, negative = inhibition [4] 0.083% [at 23.6 µM]

COc1ccc(C(=O)Nc2nc3ccccc3c(NCc3ccccc3)c2C#N)cc1
inactive: Potency [1] | Potency [2] | Potency [3] | Potency [4]

c1ccc(CN(Cc2ccccc2)Cc2ccccc2)cc1
inactive: Potency [1] | Potency [2] | Potency [3] | Potency [4]

O=C(O)CO
inactive: Potency [1] | Potency [2] | Potency [3] | Potency [4]

Cn1c(=O)c2c(ncn2CC(O)CO)n(C)c1=O (centres undefined)
inactive: Potency [1] | Potency [2] | Potency [3] | Potency [4]

CCOc1ccc2[nH]cc(C(=O)NCc3ccccc3)c(=O)c2n1
inactive: Potency [1] | Potency [2] | Potency [3] | Potency [4]

C/C=C/C(=O)C1=C(C)C=CCC1(C)C
inactive: Potency [1] | Potency [2] | Potency [3] | Potency [4]

CC(=O)c1ccc2c(c1)[C@H](NC(=O)c1ccc(F)cc1)[C@@H](O)C(C)(C)O2
inactive: Potency [1] | Potency [2] | Potency [3] | Potency [4]

O=c1[nH]c(=O)n([C@H]2O[C@H](CO)[C@@H](O)[C@@H]2O)cc1/C=C\Br
inactive: Potency [1] | Potency [2] | Potency [3] | Potency [4]

NS(=O)(=O)Cc1noc2ccccc12
inactive: Potency [1] | Potency [2] | Potency [3] | Potency [4]

CCCCCCCCCCCCCCC1CO1 (centres undefined)
inactive: Potency [1] | Potency [2] | Potency [3] | Potency [4]

CCOC(=O)C(=O)OCC
inactive: Potency [1] | Potency [2] | Potency [3] | Potency [4]

CC(C)(C)c1cc(CCC(=O)NCCCCCCNC(=O)CCc2cc(C(C)(C)C)c(O)c(C(C)(C)C)c2)cc(C(C)(C)C)c1O
inactive: Potency [1] | Potency [2] | Potency [3] | Potency [4]

CCCCC(CC)CNC(=O)CC(C)OC(=O)CCC(=O)O (centres undefined)
inactive: Potency [1] | Potency [2] | Potency [3] | Potency [4]

CC1COc2c(N3CCN(C)CC3)c(F)cc3c(=O)c(C(=O)O)cn1c23 (centres undefined)
inactive: Potency [1] | Potency [2] | Potency [3] | Potency [4]

CN1[C@@H]2CC[C@H]1CC(NC(=O)n1c(=O)[nH]c3ccccc31)C2 (some centres undefined)
inactive: Potency [1] | Potency [2] | Potency [3] | Potency [4]

CC(=C(CCOC(=O)C(C)C)SSC(CCOC(=O)C(C)C)=C(C)N(C=O)Cc1cnc(C)nc1N)N(C=O)Cc1cnc(C)nc1N
inactive: Potency [1] | Potency [2] | Potency [3] | Potency [4]

COc1cnc(NS(=O)(=O)c2ccc(N)cc2)nc1
inactive: Potency [1] | Potency [2] | Potency [3] | Potency [4]

O=C1N(c2ccccc2)c2ccccc2C1(Cc1ccncc1)Cc1ccncc1
inactive: Potency [1] | Potency [2] | Potency [3] | Potency [4]

CN1C(C)(C)CCCC1(C)C
inactive: Potency [1] | Potency [2] | Potency [3] | Potency [4]

CC(C)OC(=O)c1cc2c(OCC(O)CNC(C)(C)C)cccc2[nH]1 (centres undefined)
inactive: Potency [1] | Potency [2] | Potency [3] | Potency [4]

CCCC(=O)OCc1ccccc1
inactive: Potency [1] | Potency [2] | Potency [3] | Potency [4]

CC(=O)O[C@@H]1CC2CCC1(C)C2(C)C (some centres undefined)
inactive: Potency [1] | Potency [2] | Potency [3] | Potency [4]

O=C(O)/C=C/c1ccccc1
inactive: Potency [1] | Potency [2] | Potency [3] | Potency [4]

CCN(Cc1cccc(S(=O)(=O)O)c1)c1ccc(C(=C2C=CC(=[N+](CC)Cc3cccc(S(=O)(=O)O)c3)C=C2)c2ccc(O)cc2S(=O)(=O)[O-])cc1
inactive: Potency [1] | Potency [2] | Potency [3] | Potency [4]

CC(N=C(NC#N)Nc1ccncc1)C(C)(C)C (centres undefined)
inactive: Potency [1] | Potency [2] | Potency [3] | Potency [4]

CCCCCCCCC1CCC(=O)O1 (centres undefined)
inactive: Potency [1] | Potency [2] | Potency [3] | Potency [4]

COc1ccc2c(c1)C(=O)N(CCc1ccc(S(=O)(=O)NC(=O)NC3CCCCC3)cc1)C(=O)C2(C)C
inactive: Potency [1] | Potency [2] | Potency [3] | Potency [4]

CC(C)(O)c1ccccc1
inactive: Potency [1] | Potency [2] | Potency [3] | Potency [4]

CCCCCCCC/C=C\CCCCCCCCO
inactive: Potency [1] | Potency [2] | Potency [3] | Potency [4]

Cc1cc(O)c(C(C)(C)C)cc1C(C)(C)C
inactive: Potency [1] | Potency [2] | Potency [3] | Potency [4]

O=C(O)c1cc(N=Nc2ccc([N+](=O)[O-])cc2)ccc1O
inactive: Potency [1] | Potency [2] | Potency [3] | Potency [4]

COC(=O)C(C)(C)C
inactive: Potency [1] | Potency [2] | Potency [3] | Potency [4]

CC(Cc1ccccc1)(NC(=O)CN)c1ccccc1 (centres undefined)
inactive: Potency [1] | Potency [2] | Potency [3] | Potency [4]

CC(C)(C)CC(C)(C)c1ccc(OCCO)cc1
inactive: Potency [1] | Potency [2] | Potency [3] | Potency [4]
